A selection: hits, their analogues and other compounds. The true share with any hit is near 3.1%.
PPC-1+TRAIL kill: compounds killing PPC-1 cancer cells with TRAIL present, primary screen, TRAIL potentiator project, ATPLite luminescence, uHTS; AID 1443, 2008; hit rate 0.41% among 220,000; cell killing (% activity), % at 4 µM or 5 µM; PPC-1 cells + TRAIL, ATPLite viability luminescence;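 active = cell killing above 50% in the first pass at 4 µM, then a duplicate retest at 5 µM averaging 50% or more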;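 note: plate controls were cells with TRAIL plus DMSO for no effect and medium-only wells lacking cells for full effect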
CF NFkB block: inhibitors of PAF-induced NF-kB signaling, primary screen, cell-based, GFP fluorescence, uHTS. AID 588850, 2011. hit rate 0.86% among 360,000. KKLEB NF-kB-GFP reporter, GFP fluorescence overnight. inhibition, % at 5 µM;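 active = at least 50% inhibition at 5 µM, scaled per plate between neutral and stimulator controls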;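 note: PAF is a Pseudomonas aeruginosa culture filtrate used as stimulus; plate controls were PAF-stimulated DMSO wells for no effect and unstimulated DMSO wells for full effect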
KKLEB cytotox: cytotoxicity in KKLEB CF airway cells, primary screen, cytotoxicity control for CF NF-kB inhibitor project, cell-based, uHTS, fluorescence assay plates | KKLEB CF airway cells viability, ATPlite luminescence, overnight; stronger effect = lower value; cells stimulated with P. aeruginosa culture filtrate | activity change (cytotoxicity), % at 5 µM | hit rate 0.36% among 360,000 | AID 602141, 2011;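 active = corrected activity change at or below -50% at 5 µM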
Peg3 prom inh: Peg3 promoter-driven luciferase inhibitors, primary screen, cell-based, HeLa, luciferase luminescence. HeLa PEG-Prom luciferase reporter, overnight. inhibition, % at 20 µM. hit rate 1.7% among 360,000. AID 588405, 2011;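 active = inhibition of at least 50% at 20 µM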
C8 TRAIL sens: viability loss with TRAIL in NB7+C8 cells, primary screen, TRAIL sensitizer project, cell-based, ATPlite luminescence; inhibition (viability loss, TRAIL sensitization), % at 10 µM; hit rate 1% among 360,000;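 active = compounds causing at least 50% loss of cell viability in the single-dose screen, relative to plate controls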
HIF-2a block: HIF-2a reporter inhibitors, primary screen, luminescence, 786-0 RCC cells. 786-0 RCC cells HIF-2a reporter, luciferase luminescence, overnight. inhibition, % at 18.8 µM. hit rate 0.72% among 360,000;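 active = inhibition of the luminescence signal of 40% or more relative to plate controls, in a single-dose primary screen at 18.75 µM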
Active calls of the source: *; . = no result given.

SMILES | PPC-1+TRAIL kill | CF NFkB block | KKLEB cytotox | Peg3 prom inh | C8 TRAIL sens | HIF-2a block
CN(C)S(=O)(=O)c1ccc(-c2csc(N/N=C/c3ccco3)n2)cc1 | 12 | 11 | -3 | 61* | 72* | -16
COc1cccc(/C=N/NC(=O)c2cc3c(OC)cccc3[nH]2)c1OC | 8 | 12 | 8 | 16 | -5 | -11
COc1ccccc1C(NC(C)=O)c1cc(Cl)c2cccnc2c1O (stereo not drawn) | . | 7 | 6 | 39 | 2 | 15
Cc1ccc(-n2nc(C)c(NC(=O)CCl)c2C)cc1C | -5 | 14 | -45 | 8 | 12 | -55
Cc1ccc(C)c(-c2nnc(NC(=O)CCS(=O)(=O)c3ccc(F)cc3)o2)c1 | . | 8 | -12 | 13 | 16 | 9
Cc1nc(NC(=O)COC(=O)c2cccs2)c(Cl)cc1Cl | . | 4 | 0 | -15 | -4 | 7
CC(C)(C)OC(=O)NCc1ccc(NC(=O)c2nc[nH]c2C(=O)NCCCCNC(=O)c2[nH]cnc2C(=O)Nc2ccc(CNC(=O)OC(C)(C)C)cc2)cc1 | . | 77* | -34 | 93* | 84* | 1
N/C(=N\OC(=O)COc1ccc(Cl)cc1Cl)c1ccccn1 | 41 | -24 | -8 | -115 | 54* | -107
COc1ccccc1Nc1c2ccccc2nc2ccccc12 | . | -40 | -26 | 88* | 15 | 17
Cc1noc(C)c1S(=O)(=O)NC(=O)C1(C)CCN1C(=O)Cc1ccc(Cl)cc1Cl (stereo not drawn) | . | 10 | 6 | 8 | 4 | 0
O=C(Oc1c(Cl)cc(Cl)c2cccnc12)c1ccco1 | 21 | 0 | 8 | 56* | -4 | -12
OC(c1cc(C(F)(F)F)nc2c(Cl)cc(Cl)cc12)C1CCCCN1 (stereo not drawn) | 17 | 6 | -4 | 109* | 3 | 3
Cc1cc2[nH]c3ccccc3c2c(C)n1 | -7 | -48 | 1 | 33 | 5 | 14
C=Cc1ccc(Cn2c(C)c(C(=O)NCc3ccc(Cl)c(Cl)c3)sc2=O)cc1 | . | 1 | -11 | 14 | 54* | 1
CCOC(=O)c1sc(NC(=O)c2ccccc2OC)nc1C | 28 | -47 | -26 | -183 | 61* | -199
O=C(CNc1ccccc1)N/N=C/c1cc([N+](=O)[O-])ccc1N1CCCC1 | 4 | 3 | 4 | 11 | -7 | 11
Cc1ccc(-n2nnc(-c3cccnc3Cl)n2)cc1 | 40 | 7 | -15 | -242 | 61* | -227
Cc1nc(CSc2nnc(C)s2)cs1 | 87* | -9 | 6 | -14 | 3 | -4
O=[N+]([O-])c1ccc(N/N=C/c2sc(N3CCOCC3)nc2-c2ccccc2)c(S(=O)(=O)Nc2ccccc2Cl)c1 | 36 | 26 | -29 | 68* | 25 | 31
COc1ccc(C(=O)NC2=NCCS2)cc1S(=O)(=O)N1CCOCC1 | . | -11 | 0 | 17 | -2 | 4
CC(=O)OC[C@]1(OC(C)=O)C[C@@]23CC[C@H]4[C@@](C)(CCC[C@@]4(C)C(=O)O)[C@@H]2CC[C@@H]1C3 | -8 | -22 | 4 | -4 | 5 | 7
CCCCN=C1NN=C(c2ccc(C)c(C)c2)CS1 | 16 | -5 | -2 | -149 | 25 | -260
COc1cc2c(cc1OC)C(=O)C(Br)CC2 (stereo not drawn) | . | 70* | -16 | 65* | -3 | 8
Cc1ccc(C)c(OCCC(=O)OCC(=O)N2CCN(S(=O)(=O)c3ccc(Cl)cc3)CC2)c1 | . | 37 | 0 | 8 | -4 | 18
O=C(NC(=S)N1CCN(c2ccc(C(F)(F)F)cc2[N+](=O)[O-])CC1)c1cccs1 | 16 | 2 | -26 | 24 | 51* | 12
SMILES | PPC-1+TRAIL kill | CF NFkB block | KKLEB cytotox | Peg3 prom inh | C8 TRAIL sens | HIF-2a block
CCCS(=O)(=O)NC(=O)C1(C)CCN(C(=O)COc2ccc(Cl)cc2Cl)C1 (stereo not drawn) | . | 2 | -2 | 3 | -1 | 11
Cc1ccc(-c2nnc(NC(=O)c3ccco3)o2)c(C)c1 | . | 8 | -12 | -102 | 55* | -76
NC(Cc1ccc(C(F)(F)F)cc1)c1csc(NC(=O)Nc2ccccc2Cl)n1 (stereo not drawn) | . | -44 | 23 | 89* | 4 | 13
COc1cc(CNCc2ccc(OC)c(OC)c2OC)cc(OC)c1 | 23 | 2 | -8 | 71* | -1 | 10
Cc1ccccc1C(=O)O/N=C(\N)c1cccc([N+](=O)[O-])c1 | 36 | 2 | 6 | -209 | 74* | -204
Cc1cc(C)cc(NC(=S)NCc2ccc3[nH]c4c(c3c2)CCCC4)c1 | -2 | -1 | -1 | 67* | -11 | 0
Cc1ccc2oc(-c3ccccc3)c(C(=O)O)c(=O)c2c1 | 28 | 12 | -16 | -233 | 57* | -139
O=c1c2cc(Cl)cc(Cl)c2nc2n1CCC2 | 9 | -5 | 14 | 25 | 6 | 15
CCOc1cccc(C(=O)Nc2ccc3ccccc3c2)c1 | . | 0 | -22 | -136 | 48 | -76
COc1ccc(/C=C2/CCC(CN3CCOCC3)C2=O)cc1 (stereo not drawn) | . | 66* | -55* | 101* | 80* | 87*
C[C@]12C=CC(=O)C=C1CC[C@@H]1[C@@H]2[C@@H](O)C[C@@]2(C)[C@H]1CC[C@]2(O)C(=O)COC(=O)CCC(=O)O | 13 | 56* | 16 | 12 | -8 | 32
NC1=CC(=O)C(=O)c2ccccc21 | . | 68* | -26 | 55* | 92* | 0
CC1(C(=O)NS(=O)(=O)C2CC2)CCCN(C(=O)c2ccco2)C1 (stereo not drawn) | . | 1 | -17 | -5 | -19 | 1
Cc1cnc(C(=O)N(c2ccc(N3CCOCC3)cc2)C2C(=O)Nc3ccccc3N=C2c2ccc(F)cc2)cn1 (stereo not drawn) | . | -9 | 6 | -10 | 15 | -40
CCOC(=O)C1=CCN(S(=O)(=O)c2ccccc2Br)C1c1cccc(F)c1 (stereo not drawn) | . | -3 | -1 | 36 | -1 | 16
CCc1ccc(S(=O)(=O)N2CCN(C(=O)C3CCN(C(C)=O)CC3)CC2)cc1 | . | -10 | 6 | 14 | -2 | 15
Cc1cc(/C(N)=N/OC(=O)c2ccccc2Cl)no1 | 37 | -8 | 6 | -96 | 61* | -160
COc1ccccc1NC(=S)NCCc1c[nH]c2ccccc12 | 5 | -2 | 6 | 11 | -1 | -13
O=C(CN(Cc1ccccc1F)C(=O)c1csnn1)NC1CCCCC1 | . | -9 | 2 | 4 | 17 | 57*

From PubChem
